# In PubChem BioAssay AID1159580 (chemical genetic matrix, 2015):
# “And” between values parts separate entries of the source, which are not always exact repeats. Identical values can stand only once. Screen size: about 5,500 compounds; about 2,000 (36%) were called active. Inconclusive results (about 18%) are left out. The list shows a part of the results. Unmarked numbers belong to inactive results. No stated cut-off is given here; in the data, active means normalized growth mostly below about 0.91 (no sharp cut-off); inconclusive means no clear call, values can overlap the other calls; inactive means mostly above about 0.92.
# Assay: chemical genetic growth profiling, strain panel (AID 1159580);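 further: tested at 20 µM; growth read once vehicle control cultures reached saturation at 30 °C; 1 = growth at the plate median or of vehicle wells; lower values mean less growth of the strain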
# Conditions: S. cerevisiae deletion strains, growth OD
smiles,measurement,setting,value
CCC(C)C(=O)O[C@@H]1C[C@@]2(C)[C@H](c3ccoc3)OC(=O)CC23OC2(C)OC34[C@H](OC(=O)C(C)C)[C@@]3(O)[C@@H](OC(=O)C5(C)OC5C)[C@@]5(C)C[C@]3(O)[C@@](C)([C@H]5CC(=O)OC)C14O2 (stereo partly drawn),normalized growth,"locus YAL021C, strain ccr4, active compounds read low",1.03
same,normalized growth,"locus YAL026C, strain drs2, active compounds read low",0.981
same,normalized growth,"locus YAL030W, strain snc1, active compounds read low",0.996
same,normalized growth,"locus YBL061C, strain skt5, active compounds read low",1
same,normalized growth,"locus YBR009C, strain hhf1, active compounds read low",1.02
same,normalized growth,"locus YBR021W, strain FUR4, active compounds read low",1.07
same,normalized growth,"locus YBR023C, strain chs3, active compounds read low",1
same,normalized growth,"locus YBR171W, strain sec66, active compounds read low",0.988
same,normalized growth,"locus YBR229C, strain ROT2, active compounds read low",1.01
same,normalized growth,"locus YBR231C, strain swc5, active compounds read low",0.996
same,normalized growth,"locus YBR279W, strain paf1, active compounds read low",0.995
same,normalized growth,"locus YCL011C, strain gbp2, active compounds read low",1
same,normalized growth,"locus YCL016C, strain dcc1, active compounds read low",1.01
same,normalized growth,"locus YCL029C, strain bik1, active compounds read low",0.994
same,normalized growth,"locus YCL061C, strain MRC1, active compounds read low",1
same,normalized growth,"locus YCL069W, strain vba3, active compounds read low",0.995
same,normalized growth,"locus YCR088W, strain abp1, active compounds read low",0.999
same,normalized growth,"locus YDL005C, strain med2, active compounds read low",1.02
same,normalized growth,"locus YDL035C, strain GPR1, active compounds read low",0.974
same,normalized growth,"locus YDL040C, strain nat1, active compounds read low",0.996
same,normalized growth,"locus YDL074C, strain BRE1, active compounds read low",1.01
same,normalized growth,"locus YDL101C, strain DUN1, active compounds read low",1.03
same,normalized growth,"locus YDL185W, strain tfp1, active compounds read low",1.01
same,normalized growth,"locus YDL192W, strain arf1, active compounds read low",0.987
same,normalized growth,"locus YDR001C, strain nth1, active compounds read low",0.999
same,normalized growth,"locus YDR069C, strain doa4, active compounds read low",0.991
same,normalized growth,"locus YDR101C, strain arx1, active compounds read low",0.977
same,normalized growth,"locus YDR137W, strain rgp1, active compounds read low",0.651 (active)
same,normalized growth,"locus YDR150W, strain NUM1, active compounds read low",1
same,normalized growth,"locus YDR159W, strain sac3, active compounds read low",0.981
same,normalized growth,"locus YDR162C, strain NBP2, active compounds read low",0.993
same,normalized growth,"locus YDR195W, strain ref2",1.03
same,normalized growth,"locus YDR297W, strain sur2, active compounds read low",0.992
same,normalized growth,"locus YDR318W, strain mcm21, active compounds read low",1.01
same,normalized growth,"locus YDR334W, strain swr1, active compounds read low",1
same,normalized growth,"locus YDR335W, strain msn5, active compounds read low",0.997
same,normalized growth,"locus YDR388W, active compounds read low",1.01
same,normalized growth,"locus YDR392W, strain spt3, active compounds read low",0.998
same,normalized growth,"locus YDR502C, strain sam2, active compounds read low",1.03
same,normalized growth,"locus YEL003W, strain gim4, active compounds read low",1
same,normalized growth,"locus YEL037C, strain rad23, active compounds read low",1.01
same,normalized growth,"locus YEL061C, strain CIN8 (second series), active compounds read low",1
same,normalized growth,"locus YEL061C, strain CIN8, active compounds read low",1
same,normalized growth,"locus YER015W, strain faa2, active compounds read low",1.01
same,normalized growth,"locus YER016W, strain bim1, active compounds read low",1
same,normalized growth,"locus YER110C, active compounds read low",1.02
same,normalized growth,"locus YER111C, strain swi4, active compounds read low",0.99
same,normalized growth,"locus YER155C, strain BEM2 (second series), active compounds read low",1.02
same,normalized growth,"locus YER155C, strain BEM2, active compounds read low",1.01
same,normalized growth,"locus YER167W, strain BCK2, active compounds read low",0.995
same,normalized growth,"locus YFR010W, strain ubp6, active compounds read low",1.01
same,normalized growth,"locus YGL078C, strain dbp3, active compounds read low",1.03
same,normalized growth,"locus YGL086W, strain mad1, active compounds read low",1.02
same,normalized growth,"locus YGL167C, strain pmr1, active compounds read low",0.993
same,normalized growth,"locus YGL173C, strain kem1, active compounds read low",0.977
same,normalized growth,"locus YGL227W, strain vid30, active compounds read low",0.992
same,normalized growth,"locus YGL240W, strain doc1, active compounds read low",1
same,normalized growth,"locus YGL248W, strain PDE1, active compounds read low",1.03
same,normalized growth,"locus YGL253W, strain hxk2, active compounds read low",0.986
same,normalized growth,"locus YGR135W, strain pre9, active compounds read low",1.06
same,normalized growth,"locus YGR252W, strain gcn5, active compounds read low",1.15
same,normalized growth,"locus YHR013C, strain ard1, active compounds read low",1.01
same,normalized growth,"locus YHR027C, strain rpn1, active compounds read low",0.996
same,normalized growth,"locus YHR030C, strain SLT2, active compounds read low",1.05
same,normalized growth,"locus YHR079C, strain IRE1 (second series), active compounds read low",1
same,normalized growth,"locus YHR079C, strain IRE1, active compounds read low",1.04
same,normalized growth,"locus YHR094C, strain hxt1, active compounds read low",1.01
same,normalized growth,"locus YHR129C, strain ARP1, active compounds read low",1.02
same,normalized growth,"locus YHR142W, strain chs7, active compounds read low",0.994
same,normalized growth,"locus YHR200W, strain rpn10, active compounds read low",1.03
same,normalized growth,"locus YIL066C, strain RNR3, active compounds read low",0.982
same,normalized growth,"locus YIL073C, strain SPO22, active compounds read low",1
same,normalized growth,"locus YIL125W, strain kgd1, active compounds read low",1
same,normalized growth,"locus YIR030C, strain dcg1, active compounds read low",1
same,normalized growth,"locus YJL092W, strain hpr5, active compounds read low",1.01
same,normalized growth,"locus YJL095W, strain BCK1 (second series), active compounds read low",1.02
same,normalized growth,"locus YJL095W, strain BCK1, active compounds read low",1.06 and 1.02
same,normalized growth,"locus YJL115W, strain asf1, active compounds read low",1.01
same,normalized growth,"locus YJL129C, strain trk1, active compounds read low",0.98
same,normalized growth,"locus YJL134W, strain LCB3, active compounds read low",1
same,normalized growth,"locus YJL154C, strain vps35, active compounds read low",0.993
same,normalized growth,"locus YJL164C, strain tpk1, active compounds read low",0.996
same,normalized growth,"locus YJL166W, strain qcr8, active compounds read low",0.989
same,normalized growth,"locus YJL168C, strain set2, active compounds read low",1.01
same,normalized growth,"locus YJL187C, strain SWE1 (second series), active compounds read low",1.04
same,normalized growth,"locus YJL187C, strain SWE1, active compounds read low",1
same,normalized growth,"locus YJR066W, strain TOR1, active compounds read low",0.979
same,normalized growth,"locus YJR075W, strain HOC1, active compounds read low",1.02
same,normalized growth,"locus YKL009W, strain mrt4, active compounds read low",0.972
same,normalized growth,"locus YKL068W, active compounds read low",1
same,normalized growth,"locus YKL085W, strain MDH1 (second series), active compounds read low",1
same,normalized growth,"locus YKL085W, strain MDH1, active compounds read low",1
same,normalized growth,"locus YKL160W, strain elf1, active compounds read low",0.966
same,normalized growth,"locus YKL190W, strain CNB1, active compounds read low",0.999
same,normalized growth,"locus YKR001C, strain vps1, active compounds read low",0.996
same,normalized growth,"locus YKR026C, strain gcn3, active compounds read low",1
same,normalized growth,"locus YKR091W, strain srl3, active compounds read low",0.996
same,normalized growth,"locus YLL001W, strain dnm1, active compounds read low",1
same,normalized growth,"locus YLL026W, active compounds read low",1
same,normalized growth,"locus YLL041C, strain sdh2, active compounds read low",0.988
same,normalized growth,"locus YLR027C, strain aat2, active compounds read low",1.01
same,normalized growth,"locus YLR039C, strain RIC1, active compounds read low",0.774
same,normalized growth,"locus YLR058C, strain SHM2, active compounds read low",1.01
same,normalized growth,"locus YLR102C, strain apc9, active compounds read low",1.01
same,normalized growth,"locus YLR113W, strain HOG1, active compounds read low",1.01
same,normalized growth,"locus YLR221C, strain rsa3, active compounds read low",0.994
same,normalized growth,"locus YLR258W, strain gsy2, active compounds read low",0.983
same,normalized growth,"locus YLR262C, strain YPT6 (second series), active compounds read low",0.647 (active)
same,normalized growth,"locus YLR268W, strain sec22, active compounds read low",0.958
same,normalized growth,"locus YLR320W, strain mms22, active compounds read low",0.999
same,normalized growth,"locus YLR342W, strain FKS1, active compounds read low",1.01
same,normalized growth,"locus YLR357W, strain rsc2, active compounds read low",1.03
same,normalized growth,"locus YLR370C, strain arc18, active compounds read low",0.996
same,normalized growth,"locus YLR371W, strain rom2, active compounds read low",1.01
same,normalized growth,"locus YLR384C, strain iki3, active compounds read low",1.01
same,normalized growth,"locus YLR418C, strain cdc73, active compounds read low",1.04
same,normalized growth,"locus YML016C, strain PPZ1, active compounds read low",1.01
same,normalized growth,"locus YML032C, strain rad52, active compounds read low",0.98
same,normalized growth,"locus YML120C, strain ndi1, active compounds read low",1.01
same,normalized growth,"locus YML124C, strain tub3, active compounds read low",0.998
same,normalized growth,"locus YMR058W, strain fet3, active compounds read low",1.01
same,normalized growth,"locus YMR078C, strain ctf18, active compounds read low",0.999
same,normalized growth,"locus YMR125W, strain sto1, active compounds read low",1.01
same,normalized growth,"locus YMR129W, active compounds read low",0.99
same,normalized growth,"locus YMR205C, strain PFK2, active compounds read low",0.975
same,normalized growth,"locus YMR223W, strain ubp8, active compounds read low",1.01
same,normalized growth,"locus YMR231W, strain pep5, active compounds read low",0.992
same,normalized growth,"locus YMR307W, strain GAS1, active compounds read low",1.01
same,normalized growth,"locus YNL067W, strain RPL9B, active compounds read low",1.05
same,normalized growth,"locus YNL071W, strain lat1, active compounds read low",1.02
same,normalized growth,"locus YNL128W, strain TEP1, active compounds read low",0.99
same,normalized growth,"locus YNL153C, strain GIM3, active compounds read low",1.07
same,normalized growth,"locus YNL183C, strain NPR1, active compounds read low",0.988
same,normalized growth,"locus YNL209W, strain ssb2, active compounds read low",1.02
same,normalized growth,"locus YNL233W, strain BNI4, active compounds read low",1.04
same,normalized growth,"locus YNL248C, strain rpa49, active compounds read low",1.03
same,normalized growth,"locus YNL250W, strain rad50, active compounds read low",1.05
same,normalized growth,"locus YNL271C, strain bni1, active compounds read low",1.01
same,normalized growth,"locus YNL298W, strain CLA4, active compounds read low",1.02
same,normalized growth,"locus YNL307C, strain MCK1, active compounds read low",1.01
same,normalized growth,"locus YNL322C, strain KRE1 (second series), active compounds read low",1
same,normalized growth,"locus YNL322C, strain KRE1, active compounds read low",1
same,normalized growth,"locus YNR049C, strain mso1, active compounds read low",1.01
same,normalized growth,"locus YNR052C, strain pop2, active compounds read low",1.03
same,normalized growth,"locus YOL012C, strain htz1",0.642
same,normalized growth,"locus YOL147C, strain pex11, active compounds read low",0.999
same,normalized growth,"locus YOR001W, strain rrp6, active compounds read low",1
same,normalized growth,"locus YOR061W, strain CKA2, active compounds read low",0.987
same,normalized growth,"locus YOR069W, strain VPS5, active compounds read low",1
same,normalized growth,"locus YOR070C, strain gyp1, active compounds read low",1.02
same,normalized growth,"locus YOR080W, strain dia2, active compounds read low",1.01
same,normalized growth,"locus YOR083W, strain WHI5, active compounds read low",1.01
same,normalized growth,"locus YOR106W, strain vam3, active compounds read low",0.998
same,normalized growth,"locus YOR136W, strain idh2, active compounds read low",1.01
same,normalized growth,"locus YOR144C, strain elg1, active compounds read low",0.998
same,normalized growth,"locus YOR184W, strain ser1, active compounds read low",0.971
same,normalized growth,"locus YOR231W, strain MKK1, active compounds read low",0.991
same,normalized growth,"locus YOR265W, strain rbl2, active compounds read low",0.984
same,normalized growth,"locus YOR270C, strain vph1, active compounds read low",0.777 (active)
same,normalized growth,"locus YOR290C, strain snf2, active compounds read low",1
same,normalized growth,"locus YOR316C, strain cot1, active compounds read low",0.999
same,normalized growth,"locus YPL051W, strain arl3, active compounds read low",0.983
same,normalized growth,"locus YPL055C, strain LGE1, active compounds read low",0.979
same,normalized growth,"locus YPL078C, strain atp4, active compounds read low",0.992
same,normalized growth,"locus YPL106C, strain sse1, active compounds read low",1.06
same,normalized growth,"locus YPL240C, strain hsp82, active compounds read low",1
same,normalized growth,"locus YPL241C, strain CIN2, active compounds read low",0.983
same,normalized growth,"locus YPL256C, strain CLN2, active compounds read low",1.04
same,normalized growth,"locus YPR119W, strain clb2, active compounds read low",1.01
same,normalized growth,"locus YPR141C, strain kar3, active compounds read low",1.01
same,normalized growth,"locus YPR163C, strain tif3, active compounds read low",1.01
same,normalized growth,"locus YPR167C, strain met16, active compounds read low",1.01
same,normalized growth,"strain wtn01, active compounds read low",0.982
